In PubChem BioAssay (Tox21):
Inconclusive results are not listed. Calls of active or inactive are those of the source. The call rests on the fitted dose curve; in most records, active means well fitted curve in the direction sought with a large enough effect in the repeat runs; inconclusive means weak or mixed curves; inactive means no such curve, though single readings can be large; an effect the other way counts as inactive or inconclusive.

Key:
[1] = A CellTox Green Cytotoxicity Assay to monitor cytotoxicity in HEK293 cells - 40 hour (AID 1224871); further: nearly all actives have a fitted effect of over 45% in size
Method in brief: (§1)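 Each value comes from one timepoint of a single continuous run in which HEK293 cells with CellTox Green were exposed to compound for up to 40 h at 37 C, dye fluorescence rising with cell death.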

[2] = qHTS RealTime-Glo MT Cell Viability Assay in HEK293 cells - 16 hour (AID 1224872); further: top concentration of the series differs between compounds; nearly all actives have a fitted effect of over 50% in size
Method in brief: (§2)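 Homogeneous bioluminescent viability format in HEK293 cells (600 cells/well). Following 5 h at 37 C/5% CO2, 23 nL compound was pintooled; the signal was measured repeatedly during 40 h incubation.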

[3] = qHTS RealTime-Glo MT Cell Viability Assay in HepG2 cells - 8 hour (AID 1224873); further: nearly all actives have a fitted effect of over 55% in size
Method in brief: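 HepG2 cells mixed with RealTime-Glo MT reagents (NanoLuc plus cell-permeant prosubstrate) were seeded at 600 cells/well, incubated 5 h at 37 C/5% CO2, then pinned with compounds in DMSO; nonlytic luminescence tracked viability during 40 h treatment.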

[4] = qHTS RealTime-Glo MT Cell Viability Assay in HEK293 cells - 40 hour (AID 1224874); conditions: RealTime-Glo luminescence; max response: active compounds read low; further: nearly all actives have a fitted effect of over 50% in size
Method in brief: (§3)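 qHTS format; HEK293 cells with NanoLuc/prosubstrate reagent, 37 C/5% CO2 for 5 h pre-dosing; compounds 23 nL in DMSO; luminescence at each time point reflects viable cells.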

[5] = A CellTox Green Cytotoxicity Assay to monitor cytotoxicity in HEK293 cells - 24 hour (AID 1224875); further: series mostly up to about 77 µM; nearly all actives have a fitted effect of over 45% in size
Method in brief: as §1

[6] = A CellTox Green Cytotoxicity Assay to monitor cytotoxicity in HepG2 cells - 16 hour (AID 1224876); further: nearly all actives have a fitted effect of over 45% in size
Method in brief: (§4)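 Continuous culture of HepG2 cells with a membrane-impermeant DNA dye; rising fluorescence marks dead cells. Compound exposure lasted up to 40 h at 37 C, with reads every 8 h from 0 h.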

[7] = qHTS RealTime-Glo MT Cell Viability Assay in HepG2 cells - 32 hour (AID 1224877); further: nearly all actives have a fitted effect of over 55% in size
Method in brief: (§5)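 Cell number in HepG2 cultures estimated from NanoLuc luminescence generated by metabolic reduction of a prosubstrate by living cells. The homogeneous, nonlytic format allowed repeated reads at 0, 8, 16, 24, 32 and 40 h of compound exposure.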

[8] = A CellTox Green Cytotoxicity Assay to monitor cytotoxicity in HepG2 cells - 40 hour (AID 1224879); further: nearly all actives have a fitted effect of over 40% in size
Method in brief: as §4

[9] = qHTS RealTime-Glo MT Cell Viability Assay in HEK293 cells - 0 hour (AID 1224880); further: top concentration of the series differs between compounds; nearly all actives have a fitted effect of over 45% in size
Method in brief: as §3

[10] = A CellTox Green Cytotoxicity Assay to monitor cytotoxicity in HEK293 cells - 32 hour (AID 1224881); further: nearly all actives have a fitted effect of over 40% in size
Method in brief: as §1

[11] = A CellTox Green Cytotoxicity Assay to monitor cytotoxicity in HepG2 cells - 0 hour (AID 1224882); further: nearly all actives have a fitted effect of over 35% in size
Method in brief: as §4

[12] = A CellTox Green Cytotoxicity Assay to monitor cytotoxicity in HepG2 cells - 32 hour (AID 1224883); further: nearly all actives have a fitted effect of over 50% in size
Method in brief: as §4

[13] = A CellTox Green Cytotoxicity Assay to monitor cytotoxicity in HEK293 cells - 8 hour (AID 1224884); further: nearly all actives have a fitted effect of over 35% in size
Method in brief: as §1

[14] = qHTS RealTime-Glo MT Cell Viability Assay in HepG2 cells - 16 hour (AID 1224885); further: nearly all actives have a fitted effect of over 50% in size
Method in brief: as §5

[15] = qHTS RealTime-Glo MT Cell Viability Assay in HEK293 cells - 8 hour (AID 1224887)
Method in brief: as §3

[16] = qHTS RealTime-Glo MT Cell Viability Assay in HepG2 cells - 0 hour (AID 1224889); further: nearly all actives have a fitted effect of over 50% in size
Method in brief: as §5

[17] = A CellTox Green Cytotoxicity Assay to monitor cytotoxicity in HepG2 cells - 8 hour (AID 1224890); further: nearly all actives have a fitted effect of over 45% in size
Method in brief: as §4

[18] = A CellTox Green Cytotoxicity Assay to monitor cytotoxicity in HepG2 cells - 24 hour (AID 1224878); further: nearly all actives have a fitted effect of over 45% in size
Method in brief: as §4

[19] = qHTS RealTime-Glo MT Cell Viability Assay in HEK293 cells - 24 hour (AID 1224886)
Method in brief: as §2

[20] = A CellTox Green Cytotoxicity Assay to monitor cytotoxicity in HEK293 cells - 16 hour (AID 1224888); further: nearly all actives have a fitted effect of over 35% in size
Method in brief: as §1
On the % scale 0 is the no-effect control and ±100 the full control effect.

c1ccc2cnncc2c1
inactive: Potency [1] | Potency [2] | outcome [3] | max response [4] 12.8% | Potency [5] | Potency [6] | Potency [7] | Potency [8] | outcome [9] | Potency [10] | Potency [11] | Potency [12] | Potency [13] | outcome [14] | Potency [15] | Potency [16] | Potency [17]

C=C(C)C(=O)NCCC[N+](C)(C)C
inactive: Potency [1] | Potency [2] | outcome [3] | max response [4] 0.623% | Potency [5] | Potency [6] | Potency [18] | Potency [8] | outcome [9] | Potency [10] | Potency [11] | Potency [12] | Potency [13] | outcome [14] | Potency [19] | Potency [15] | Potency [20] | Potency [16] | Potency [17]

NS(=O)(=O)c1cc(C2(O)NC(=O)c3ccccc32)ccc1Cl (stereo unspecified)
inactive: Potency [1] | Potency [2] | outcome [3] | max response [4] 1% | Potency [5] | Potency [6] | Potency [7] | Potency [8] | outcome [9] | Potency [10] | Potency [11] | Potency [12] | Potency [13] | outcome [14] | Potency [19] | Potency [15] | Potency [20] | Potency [16] | Potency [17]

CC(C)COC(=O)c1ccccc1O
inactive: Potency [1] | Potency [2] | outcome [3] | max response [4] 7.83% | Potency [5] | Potency [6] | Potency [7] | Potency [8] | outcome [9] | Potency [10] | Potency [11] | Potency [12] | Potency [13] | outcome [14] | Potency [19] | Potency [15] | Potency [20] | Potency [17]

Cc1c(C)n(CCN(C)C)c2ccc(C(=O)OCCN(C)C)cc12
inactive: Potency [1] | Potency [2] | outcome [3] | Potency [5] | Potency [6] | Potency [7] | Potency [18] | Potency [8] | outcome [9] | Potency [10] | Potency [11] | Potency [12] | Potency [13] | outcome [14] | Potency [20] | Potency [16] | Potency [17]

CCCOc1ccccc1-c1nc2n[nH]nc2c(=O)[nH]1
inactive: Potency [1] | Potency [2] | outcome [3] | Potency [5] | Potency [6] | Potency [18] | Potency [8] | outcome [9] | Potency [10] | Potency [11] | Potency [13] | outcome [14] | Potency [15] | Potency [20] | Potency [16] | Potency [17]

C[N+](C)(C)CC[N+]1(C)Cc2c(Cl)c(Cl)c(Cl)c(Cl)c2C1
inactive: Potency [1] | Potency [2] | outcome [3] | max response [4] 7.36% | Potency [5] | Potency [6] | Potency [8] | outcome [9] | Potency [10] | Potency [11] | Potency [12] | Potency [13] | outcome [14] | Potency [19] | Potency [15] | Potency [20] | Potency [16] | Potency [17]

CCCC=O
inactive: Potency [1] | Potency [2] | max response [4] 6.1% | Potency [5] | Potency [6] | Potency [7] | Potency [18] | Potency [8] | outcome [9] | Potency [10] | Potency [11] | Potency [12] | Potency [13] | outcome [14] | Potency [19] | Potency [15] | Potency [20] | Potency [16]

COC(=O)CCCCCCCCC(=O)OC
inactive: Potency [1] | Potency [2] | max response [4] 2.88% | Potency [5] | Potency [6] | Potency [7] | Potency [18] | Potency [8] | outcome [9] | Potency [10] | Potency [11] | Potency [12] | Potency [13] | outcome [14] | Potency [19] | Potency [20] | Potency [16] | Potency [17]

C=C(C)C1CC=C(C)C(O)C1 (stereo unspecified)
inactive: Potency [1] | Potency [2] | max response [4] 9.55% | Potency [5] | Potency [6] | Potency [7] | Potency [18] | Potency [8] | outcome [9] | Potency [10] | Potency [11] | Potency [12] | Potency [13] | outcome [14] | Potency [19] | Potency [15] | Potency [20] | Potency [16]

O=[N+]([O-])c1ccc(CCO)cc1
inactive: Potency [1] | Potency [2] | max response [4] -7.45% | Potency [5] | Potency [6] | Potency [7] | Potency [18] | Potency [8] | outcome [9] | Potency [10] | Potency [11] | Potency [12] | Potency [13] | outcome [14] | Potency [19] | Potency [20] | Potency [16] | Potency [17]
